Measurements taken from PubChem BioAssay (EPA / NIEHS).
Calls of active or inactive are those of the source. How the source made its calls: active means hit-call score of the fitted dose curve at least 0.9, where 1 is the maximum; inactive means score below 0.9.

Legend:
[1] = ATG_CRE_CIS: Attagene CIS-FACTORIAL HepG2 Assay for human cAMP Responsive Element (CRE) binding protein 3 (AID 2282926); settings: HepG2 CRE cis-reporter, Attagene multiplexed mRNA; actives raise or lower the signal
Method in brief: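 Cells carrying cis-regulated reporter constructs respond through their own endogenous factors. After 24 h treatment, RNA is reverse-transcribed, amplified, labelled and sized by capillary electrophoresis; up- and down-regulation are both scored against vehicle.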

[2] = target: CCAAT/enhancer-binding protein beta (Homo sapiens) (UniProt P17676); assay: ATG_C_EBP_CIS: Attagene CIS-FACTORIAL HepG2 Assay for human CCAAT/Enhancer Binding Protein (C/EBP) beta (AID 2282927); settings: HepG2 Attagene cis-factorial transcription factor reporter; actives raise or lower the signal
Method in brief: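 HepG2 transiently transfected with multiplexed reporter units under cis-regulatory promoters reporting endogenous C/EBPb activity. After 24 h exposure, reporter mRNA assayed by RT-PCR, fluorescent labelling, HpaI digestion and capillary electrophoresis; bidirectional fitting versus DMSO.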

[3] = ATG_CMV_CIS: Attagene CIS-FACTORIAL HepG2 Assay for human CMV (Internal Marker) (AID 2282928); settings: HepG2 CMV promoter reporter, transcription factor profiling; actives raise or lower the signal;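 further: endpoint acts as a background internal control marker rather than a target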
Method in brief: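 Fluorescence intensity of RT-PCR-derived reporter fragments, resolved by capillary electrophoresis, gives the signal. HepG2 liver cells bearing transfected cis-element reporters were treated 24 h; activity in either direction was fit relative to DMSO-treated controls.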

[4] = ATG_DR4_LXR_CIS: Attagene CIS-FACTORIAL HepG2 Assay for human Liver X Receptor (LXR), DR4 submotif (AID 2282929); settings: HepG2 Attagene DR4 cis-reporter, mRNA transcription; actives raise or lower the signal
Method in brief: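 HepG2 cells transiently transfected with cis-promoter-driven multiplexed reporter units (DR4 element) were dosed for 24 h. Reporter mRNA was quantified by RT-PCR, fluorescent primer extension, HpaI digestion and capillary electrophoresis; bidirectional fitting versus DMSO baseline.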

[5] = target: Aryl hydrocarbon receptor (Homo sapiens) (UniProt P35869); assay: ATG_Ahr_CIS: Attagene CIS-FACTORIAL HepG2 Assay for human Aryl Hydrocarbon Receptor (Ahr) (AID 2282930); settings: HepG2 AhR cis-factorial reporter transcription; actives raise or lower the signal
Method in brief: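 HepG2 cells transiently transfected with cis-element-driven multiplexed reporter units; endogenous AhR activity read as reporter mRNA 24 h after dosing, via RT-PCR, 6-FAM labelling, HpaI digestion and capillary electrophoresis. Bidirectional fit relative to DMSO.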

[6] = ATG_AP_1_CIS: Attagene CIS-FACTORIAL HepG2 Assay for human Activator Protein 1 (AP-1) (AID 2282931); settings: HepG2 Attagene cis-factorial AP-1 reporter mRNA; actives raise or lower the signal
Method in brief: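 HepG2 cells transiently transfected with cis-element-driven multiplex reporter units; 24 h compound exposure. Reporter mRNA quantified by RT-PCR, FAM-labelled fragments resolved by capillary electrophoresis; bidirectional fit versus DMSO baseline.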

[7] = ATG_AP_2_CIS: Attagene CIS-FACTORIAL HepG2 Assay for human Activator Protein 2 (AP-2) (AID 2282932); settings: HepG2 AP-2 cis-reporter, Attagene transcription factor profiling; actives raise or lower the signal
Method in brief: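 Liver-derived HepG2 line, cis-reporter system measuring endogenous factors; 24 h dosing; reporter mRNA detected by fluorescent RT-PCR and capillary electrophoresis.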

[8] = target: Retinoic acid receptor alpha (Homo sapiens) (UniProt P10276); assay: ATG_DR5_RAR_CIS: Attagene CIS-FACTORIAL HepG2 Assay for human Retinoic Acid Receptor Alpha (RARE), DR5 submotif (AID 2282934); settings: HepG2 Attagene cis-factorial RARE DR5 reporter, mRNA; actives raise or lower the signal;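 on AC50: reporter responds to endogenous RAR alpha beta and gamma in HepG2 not RARA alone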
Method in brief: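 HepG2 cells transiently transfected with multiplexed reporter units; DR5 cis-element drives reporter through endogenous transcription factors. After 24 h dosing, reporter mRNA quantified by RT-PCR, fluorescent labeling, HpaI digestion and capillary electrophoresis; bidirectional fitting versus DMSO.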

[9] = target: Transcription factor E2F1 (Homo sapiens) (UniProt Q01094); assay: ATG_E2F_CIS: Attagene CIS-FACTORIAL HepG2 Assay for human E2F Transcription Factor 1 (AID 2282935); settings: HepG2 Attagene cis-reporter, E2F reporter RNA transcripts; actives raise or lower the signal
Method in brief: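 Liver-derived HepG2 cells expressing transfected promoter-driven reporter units received test chemical for 24 hours. Signal gains or losses were fitted bidirectionally against DMSO.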

[10] = ATG_BRE_CIS: Attagene CIS-FACTORIAL HepG2 Assay for human Bone Morphogenetic Protein (BMP) Response Element (BRE) (AID 2282933); settings: HepG2 BMP response element reporter, Attagene transcription factor profiling; actives raise or lower the signal
Method in brief: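 HepG2 cells transiently transfected with multiplexed cis-element reporter units were dosed with chemical for 24 h. Reporter mRNA was measured by RT-PCR with fluorescent labelling, HpaI digestion and capillary electrophoresis; bidirectional fitting relative to DMSO.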

Measured: AC50

Chain of Aryl hydrocarbon receptor (Homo sapiens) (P35869 whole entry, looked up): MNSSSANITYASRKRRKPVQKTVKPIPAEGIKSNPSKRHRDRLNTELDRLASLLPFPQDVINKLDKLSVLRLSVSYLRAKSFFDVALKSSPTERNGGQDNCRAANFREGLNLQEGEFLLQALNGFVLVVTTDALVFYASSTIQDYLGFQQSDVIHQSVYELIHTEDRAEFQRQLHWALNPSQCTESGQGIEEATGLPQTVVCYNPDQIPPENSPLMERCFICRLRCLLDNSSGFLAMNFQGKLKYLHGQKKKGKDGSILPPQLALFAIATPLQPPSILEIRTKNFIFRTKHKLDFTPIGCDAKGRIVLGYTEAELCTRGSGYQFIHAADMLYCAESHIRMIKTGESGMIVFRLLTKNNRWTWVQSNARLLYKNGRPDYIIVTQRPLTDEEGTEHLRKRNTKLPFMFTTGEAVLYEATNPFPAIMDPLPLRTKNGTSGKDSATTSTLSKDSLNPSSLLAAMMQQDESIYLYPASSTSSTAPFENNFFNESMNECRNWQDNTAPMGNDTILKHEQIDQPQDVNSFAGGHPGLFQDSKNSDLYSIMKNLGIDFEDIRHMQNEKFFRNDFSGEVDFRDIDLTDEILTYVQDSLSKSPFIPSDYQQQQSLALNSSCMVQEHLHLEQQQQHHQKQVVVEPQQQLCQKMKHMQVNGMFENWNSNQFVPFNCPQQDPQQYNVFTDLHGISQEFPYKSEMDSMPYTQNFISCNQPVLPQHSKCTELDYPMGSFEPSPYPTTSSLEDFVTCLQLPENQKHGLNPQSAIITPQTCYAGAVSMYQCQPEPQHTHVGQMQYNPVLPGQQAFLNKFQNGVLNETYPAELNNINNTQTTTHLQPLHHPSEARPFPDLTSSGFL
Chain of Transcription factor E2F1 (Homo sapiens) (Q01094 whole entry, looked up): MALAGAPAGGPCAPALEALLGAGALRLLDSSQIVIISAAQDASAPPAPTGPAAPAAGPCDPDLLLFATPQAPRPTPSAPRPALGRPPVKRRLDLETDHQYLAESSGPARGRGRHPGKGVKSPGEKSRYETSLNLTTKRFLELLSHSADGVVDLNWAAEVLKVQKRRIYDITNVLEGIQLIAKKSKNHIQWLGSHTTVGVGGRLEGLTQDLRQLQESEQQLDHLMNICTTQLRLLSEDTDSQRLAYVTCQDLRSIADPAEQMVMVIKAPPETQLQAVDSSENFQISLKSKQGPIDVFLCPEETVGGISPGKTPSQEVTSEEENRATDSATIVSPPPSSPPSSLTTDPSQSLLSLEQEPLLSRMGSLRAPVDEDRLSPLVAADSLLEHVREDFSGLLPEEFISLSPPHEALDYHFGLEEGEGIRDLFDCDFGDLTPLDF
Chain of CCAAT/enhancer-binding protein beta (Homo sapiens) (P17676 whole entry, looked up): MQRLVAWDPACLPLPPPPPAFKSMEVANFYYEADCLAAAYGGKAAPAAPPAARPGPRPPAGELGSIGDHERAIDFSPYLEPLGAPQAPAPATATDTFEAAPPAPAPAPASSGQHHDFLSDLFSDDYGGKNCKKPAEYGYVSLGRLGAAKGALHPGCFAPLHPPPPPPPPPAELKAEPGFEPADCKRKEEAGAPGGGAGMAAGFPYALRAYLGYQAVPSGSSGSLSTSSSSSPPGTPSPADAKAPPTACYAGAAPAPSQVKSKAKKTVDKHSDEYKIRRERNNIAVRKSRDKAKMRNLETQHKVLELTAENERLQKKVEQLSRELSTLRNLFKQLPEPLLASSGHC
Chain of Retinoic acid receptor alpha (Homo sapiens) (P10276 whole entry, looked up): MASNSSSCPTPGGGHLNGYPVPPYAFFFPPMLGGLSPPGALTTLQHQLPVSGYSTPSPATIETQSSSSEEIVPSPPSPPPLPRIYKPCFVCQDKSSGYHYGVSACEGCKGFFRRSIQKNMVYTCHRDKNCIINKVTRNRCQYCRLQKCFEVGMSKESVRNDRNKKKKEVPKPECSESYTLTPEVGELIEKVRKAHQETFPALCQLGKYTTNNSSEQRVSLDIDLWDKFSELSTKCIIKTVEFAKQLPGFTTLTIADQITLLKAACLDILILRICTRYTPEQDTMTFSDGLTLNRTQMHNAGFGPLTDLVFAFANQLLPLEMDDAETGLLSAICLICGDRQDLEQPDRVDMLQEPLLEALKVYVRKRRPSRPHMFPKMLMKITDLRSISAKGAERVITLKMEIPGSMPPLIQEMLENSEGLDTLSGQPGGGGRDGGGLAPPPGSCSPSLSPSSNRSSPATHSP

COC(=O)c1ccccc1O
active: [4] 26.1 µM
not listed: [10]
inactive: all other assays above

C[C@](N)(Cc1ccc(O)c(O)c1)C(=O)O
inactive: all assays above

CC(C)=CCC/C(C)=C\CO
not listed: [8]
inactive: all other assays above

CCCCC(CC)COC(=O)CCCCCCCCC(=O)OCC(CC)CCCC (stereo unspecified)
active: [1] 25.2 µM
not listed: [8]
inactive: all other assays above

O=C(OC[C@H]1O[C@@H](OC(=O)c2cc(O)c(O)c(OC(=O)c3cc(O)c(O)c(O)c3)c2)[C@H](OC(=O)c2cc(O)c(O)c(OC(=O)c3cc(O)c(O)c(O)c3)c2)[C@@H](OC(=O)c2cc(O)c(O)c(OC(=O)c3cc(O)c(O)c(O)c3)c2)[C@@H]1OC(=O)c1cc(O)c(O)c(OC(=O)c2cc(O)c(O)c(O)c2)c1)c1cc(O)c(O)c(OC(=O)c2cc(O)c(O)c(O)c2)c1
not listed: [10]
inactive: all other assays above

CNS(=O)(=O)c1cc(C(=O)N2CCC(CCN3C4CCC3CC(n3c(C)nc5ccccc53)C4)(c3cccc(F)c3)CC2)c(Cl)cc1F (stereo unspecified)
active: [4] 7.55 µM
inactive: all other assays above

C1N2CN3CN1CN(C2)C3
inactive: all assays above

CCOCCOCCOCCO
inactive: all assays above

CC(C)=CCC/C(C)=C/CO
not listed: [8]
inactive: all other assays above

Cc1ccc(O)cc1
inactive: all assays above

CN(C)c1ccc(Cc2ccc(N(C)C)cc2)cc1
active: [3] 70.4 µM | [6] 65 µM
not listed: [10]
inactive: all other assays above

CCCC(=O)OCC
not listed: [10]
inactive: all other assays above

CN(C)c1ccc(N=NS(=O)(=O)O)cc1
active: [5] 7.46 µM | [6] 43.8 µM
not listed: [10]
inactive: all other assays above

CCCCC(CC)COC(=O)c1ccc(C(=O)OCC(CC)CCCC)cc1 (stereo unspecified)
active: [5] 66 µM
not listed: [10]
inactive: all other assays above

CCOc1cccc(-n2cc(C(=O)N3CCN(c4cc(C(=O)O)c5ccccc5c4)CC3)nc2-c2ccc(C)cc2)c1
active: [4] 25.1 µM | [6] 18.4 µM | [10] 54.7 µM | [8] 26 µM
inactive: all other assays above

CCCCCCc1ccc(O)cc1O
active: [3] 33.4 µM | [4] 44.4 µM
not listed: [10]
inactive: all other assays above

COc1ccc(/C=C/S(=O)(=O)NC(=O)c2ccc(C)cc2Cl)cc1
not listed: [10]
inactive: all other assays above

CCCCCCCCCCCCc1ccccc1
not listed: [10]
inactive: all other assays above

Cc1c(-c2cccnc2)c2ccccc2n1CCCCC(=O)O
not listed: [10]
inactive: all other assays above

COc1cccc(-c2ccc(/C=C\CN3CCCCCC3)cc2Cl)c1
active: [6] 16.2 µM
not listed: [8] | [10]
inactive: all other assays above

CCN(C(=O)c1cc(C)cc(OC[C@H](C)Nc2ccncc2)c1)C(C)C
active: [4] 67.5 µM
not listed: [10]
inactive: all other assays above

O=C(NS(=O)(=O)/C=C/c1ccccc1)c1ccc(F)cc1Cl
not listed: [10]
inactive: all other assays above

Nc1nc2ncc(CNc3ccc(C(=O)N[C@@H](CCC(=O)O)C(=O)O)cc3)nc2c(=O)[nH]1
not listed: [10]
inactive: all other assays above

CC(O)CN(CCN(CC(C)O)CC(C)O)CC(C)O (stereo unspecified)
not listed: [10]
inactive: all other assays above

CC[C@H](C)C(=O)O[C@H]1C[C@@H](C)C=C2C=C[C@H](C)[C@H](CC[C@@H]3C[C@@H](O)CC(=O)O3)[C@H]21
active: [4] 52.4 µM
not listed: [8] | [10]
inactive: all other assays above

O=C(O)c1cc(N=Nc2ccc(S(=O)(=O)Nc3ccccn3)cc2)ccc1O
not listed: [10]
inactive: all other assays above

Oc1ccc2c(c1)-c1ccccc1C2
active: [1] 44.4 µM | [2] 74 µM | [3] 4.28 µM | [4] 1.79 µM | [5] 2.53 µM | [8] 27.5 µM
inactive: [6] | [7] | [9]

CC1=CC(=O)CC(C)(C)C1
not listed: [10]
inactive: all other assays above

COC(=O)c1c(Cl)c(Cl)c(C(=O)OC)c(Cl)c1Cl
not listed: [8] | [10]
inactive: all other assays above

CC/C(=C\C(=N/O)C(N)=O)C(C)[N+](=O)[O-] (stereo unspecified)
not listed: [10]
inactive: all other assays above

COc1ccc2sc(C(=O)Nc3nnn[nH]3)c(OC(C)C)c2c1
active: [3] 26.9 µM | [4] 158 µM | [6] 27 µM
not listed: [8] | [10]
inactive: all other assays above

O=C(O)c1cccc(Oc2ccccc2)c1
not listed: [10]
inactive: all other assays above

CCOC(=O)CC(CC(=O)OCC)(OC(C)=O)C(=O)OCC
not listed: [10]
inactive: all other assays above

CNCc1ccc(NC(=O)c2c[nH]c3c2C(=O)CCC3)cc1
active: [5] 4.66 µM
not listed: [10]
inactive: all other assays above

O=P(OC(CCl)CCl)(OC(CCl)CCl)OC(CCl)CCl
active: [1] 72.3 µM | [3] 100 µM
not listed: [10]
inactive: all other assays above

CCn1nc(Cc2ccccc2)cc1C1CCN(C[C@H]2C[C@H](N(C)[C@@H](C(=O)O)C(C)C)C[C@@H]2c2cccc(F)c2)CC1
active: [4] 100 µM
not listed: [10]
inactive: all other assays above

On1ccccc1=S
not listed: [10]
inactive: all other assays above

O=c1n(CC2CO2)c(=O)n(CC2CO2)c(=O)n1CC1CO1 (stereo unspecified)
active: [1] 44.5 µM | [2] 75.7 µM | [6] 4.4 µM
not listed: [10]
inactive: all other assays above

CC(C)=CCCC(C)CCO (stereo unspecified)
not listed: [10]
inactive: all other assays above

CCOC(=O)COc1ccc2c(c1)CC(NCC(O)c1cccc(Cl)c1)CC2 (stereo unspecified)
active: [1] 33 µM
not listed: [10]
inactive: all other assays above

O=c1[nH]c2ccc(S(=O)CCN3CCC(Cc4ccc(F)cc4)CC3)cc2o1 (stereo unspecified)
active: [4] 173 µM
not listed: [10]
inactive: all other assays above

O=C(O)CCN(C1(C(=O)NO)CCCC1)S(=O)(=O)c1ccc(Oc2ccc(F)cc2)cc1
not listed: [10]
inactive: all other assays above

Cn1c(=O)c2c(ncn2C)n(C)c1=O
not listed: [10]
inactive: all other assays above

O=C(O)c1cccc(N(Cc2cccnc2)c2ccc(OC(F)F)c(OC(F)F)c2)c1
not listed: [10]
inactive: all other assays above

CCNc1ccccc1
not listed: [10]
inactive: all other assays above

COCCOCCOCCOC
not listed: [10]
inactive: all other assays above
